# Bioassay records deposited in PubChem BioAssay by The Scripps Research Institute Molecular Screening Center.
# FBW7 activator – activators of human E3 ligase FBW7; normalized activity (activation), % at 26.1 µM; AlphaScreen FBW7–phospho-cyclin E peptide binding, activator screen; 650,000 tested, 0.13% active; Q969H0; in the data active means normalized activity above about 1.9%;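 further: purified mutant Fbw7 with reduced substrate affinity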
# GPR151 activ – activates the human receptor GPR151; Q8TDV0; PathHunter beta-arrestin GPR151 cells, luminescence; activation, % at 11.2 µM; 650,000 tested, 1% active; in the data active means activation above about 4.9%;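 further: 0% = median of compound wells and 100% = cells with positive control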
# TEAD-YAP inh – TEAD-YAP interaction inhibition; HEK-TIYL cells, TEAD-Gal4/YAP UAS-luciferase luminescence; inhibition, % at 9.12 µM; 640,000 tested, 1.4% active; in the data active means inhibition above about 32%;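 further: 0% = median of test compound wells and 100% = reference inhibitor wells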
# MITF inh – inhibitors of human MITF; AID 1259374; inhibition, % at 2.6 µM; O75030; 650,000 tested, 0.91% active; AlphaScreen MITF homodimerization, bead proximity signal; in the data active means inhibition above about 50%;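 further: 0% = vehicle wells with protein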
# Target sequence (O75030 whole entry, looked up): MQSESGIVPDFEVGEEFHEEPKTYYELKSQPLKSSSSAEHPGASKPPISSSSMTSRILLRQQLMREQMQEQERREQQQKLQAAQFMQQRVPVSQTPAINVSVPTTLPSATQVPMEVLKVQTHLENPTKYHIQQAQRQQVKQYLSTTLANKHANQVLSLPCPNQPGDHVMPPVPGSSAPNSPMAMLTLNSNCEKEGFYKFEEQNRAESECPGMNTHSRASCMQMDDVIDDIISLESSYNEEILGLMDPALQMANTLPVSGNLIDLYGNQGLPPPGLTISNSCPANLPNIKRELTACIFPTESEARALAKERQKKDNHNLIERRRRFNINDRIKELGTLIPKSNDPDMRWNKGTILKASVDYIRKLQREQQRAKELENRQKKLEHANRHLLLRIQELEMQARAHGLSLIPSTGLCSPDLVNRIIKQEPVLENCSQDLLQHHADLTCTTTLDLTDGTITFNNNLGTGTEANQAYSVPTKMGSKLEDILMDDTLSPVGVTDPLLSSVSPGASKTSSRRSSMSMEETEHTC
# MITF confirm – human MITF inhibition, confirmation | shares compounds with MITF inh | AlphaScreen MITF homodimerization, biotin/His-MITF beads | inhibition, % at 2.6 µM | 4,700 tested, 16% active | AID 1259372;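 active means inhibition above a cutoff derived from the DMSO control wells, cut at about 28% in these data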;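 further: 0% = MITF dimer wells with DMSO only; inhibitors lower the bead chemiluminescence by keeping MITF from dimerizing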
# AlphaScreen DR – optically interferes with AlphaScreen signal in dose response | shares compounds with MITF inh | AlphaScreen optical interference counterscreen, cell-free | IC50, µM | 480 tested, 6% active | AID 1259373; call rule not given here
# AlphaScreen intf2 – counter-screen: compounds optically interfering with AlphaScreen. 4,700 tested, 7.6% active. LysRS AlphaScreen counterscreen, signal interference, triplicate. inhibition, % at 2.6 µM. shares compounds with MITF inh;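 active means inhibition above a cutoff derived from the DMSO control wells, cut at about 30% in these data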
# Active calls of the source: *; / = not tested or not shown. Most compounds without a hit are left out; they make up all but 3.5% or so of the library.
SMILES,FBW7 activator,GPR151 activ,TEAD-YAP inh,MITF inh,MITF confirm,AlphaScreen intf2,others
CCOc1cccc(OCC)c2c(C)[n+](C)c(C)c1-2,0,0,-34,73*,79*,3,AlphaScreen DR=>5.1
O=C(O)CSc1cc(Cl)c2nonc2c1[N+](=O)[O-],0,1,13,87*,85*,21,AlphaScreen DR=>6.6
Cc1ccccc1C1CNC(=O)C1 (stereo unspecified),0,0,2,15,/,/,
N#Cc1ccc(NC(=O)c2ncoc2-c2ccc(F)cc2)cc1Cl,0,2,-1,-8,/,/,
O=C(c1ccccc1)c1cc(Cl)ccc1NC(=O)c1cnc2n(c1=O)CCS2,0,0,6,9,/,/,
O=C(c1ccc(Cl)cc1)C1CCCN(Cc2ncc[nH]2)C1 (stereo unspecified),0,0,-5,-7,/,/,
O=C(COc1ccccc1)N1CCN(Cc2cccc(Cl)c2)CC1,0,-1,5,50,/,/,
Clc1ccc(CCNCc2ccccn2)c(Cl)c1,0,-1,-5,33,/,/,
Fc1ccc(CN2CCN(Cc3ccccc3)CC2)cc1,0,-1,-1,59*,11,28,
CCOc1cc(CN2CCN(C(C)CC)CC2)ccc1OC (stereo unspecified),0,1,-6,74*,-3,-9,
CSc1ccc(CN2CCN(Cc3ccc(Br)cc3)CC2)cc1,0,2,-2,78*,14,13,
CC(C)CCN1CC[C@@H]2[C@H](CCCN2C(=O)c2ccnc(Cl)c2)C1,0,-1,12,12,/,/,
CCOC(=O)C1C2NC(=S)N(c3ccccc3C)C1(C)Oc1c(OCC)cccc12 (stereo unspecified),-1,-2,8,60*,34*,36*,
CN1CCN(Cc2ccc(F)c(Br)c2)CC1,1,0,-1,80*,12,15,
Cn1ccnc1SCc1nc2ccccc2c(=O)n1-c1ccccc1Cl,0,0,-5,-1,/,/,
O=[N+]([O-])c1cccc(CN2CCN(Cc3ccc(F)cc3)CC2)c1,0,0,5,66*,-16,-5,
CCc1ccc(N2C(=O)CC(=O)NC2=O)cc1,0,-1,1,69*,7,15,
Cc1cccc(OCC(=O)N2CCN(Cc3cccc(Br)c3)CC2)c1,0,-1,0,61*,35*,16,AlphaScreen DR=>6.5
COc1cccc(CN2CCN(c3ccc(C(C)=O)cc3)CC2)c1,0,0,-6,64*,9,3,
CCOc1ccc(CN2CCN(Cc3ccc(Cl)cc3)CC2)cc1,0,0,4,58*,20,14,
COc1cc(CN2CCN(Cc3ccccc3)CC2)cc(Br)c1O,0,-1,-4,51*,3,16,
Cc1nc2ccc(P(=O)(O)O)cc2s1,0,3,6,55*,12,40*,
Cc1cc(N2CCOCC2)ccc1/C=C1\C(=O)NC(=O)N(c2ccc3c(c2)OCO3)C1=O,0,1,5,17,/,/,
Cn1ccnc1C1(O)CC2CCC(C1)N2 (stereo unspecified),0,-1,-8,10,/,/,
CCCCOc1ccc(C(=O)Nc2ccc(Cl)cc2C(=O)c2ccccc2)cc1,0,3,0,-2,/,/,
SMILES,FBW7 activator,GPR151 activ,TEAD-YAP inh,MITF inh,MITF confirm,AlphaScreen intf2,others
CCN1CCN(Cc2ccc(OC)c(Br)c2)CC1,0,0,-9,-7,/,/,
OCCN1CCN(Cc2ccccc2Br)CC1,0,0,2,35,/,/,
CCC(C)N1CCN(C(=O)COc2cccc(C)c2)CC1 (stereo unspecified),0,2,-10,44,/,/,
C1=C(c2nc3ccccc3[nH]2)CCN(Cc2ccccc2)C1,0,-1,-33,-2,/,/,
CNC(=O)N1c2ccc(C)cc2C2CN(C)CCC21 (stereo unspecified),0,-1,11,9,/,/,
CCc1ccc(CN2CCN(Cc3cccc(F)c3)CC2)cc1,0,-1,-12,75*,5,3,
COc1ccc(CCNC2C3CC4CC(C3)CC2C4)cc1OC (stereo unspecified),0,1,8,4,/,/,
O=C(COc1ccc(Br)cc1)N1CCN(Cc2ccncc2)CC1,0,1,2,100*,-4,-2,
Cc1cccc(C2=NCC(=O)N(CCN3CCOCC3)c3sc4c(c32)CCCC4)c1,0,2,13,-4,/,/,
CC(C)C1C(=O)NC(=S)N(c2ccccc2)C1=O (stereo unspecified),0,2,6,1,/,/,
CCC(CC)N1CCN(Cc2ccc(OC)c(OC)c2OC)CC1,0,-1,10,74*,1,4,
COc1cccc(CN2CCN(Cc3ccc(Br)cc3)CC2)c1,0,-1,-8,70*,4,15,
